# PubChem BioAssay (EPA / NIEHS)
# The source made the active and inactive calls. How the source made its calls: active means hit-call score of the fitted dose curve at least 0.9, where 1 is the maximum; inactive means score below 0.9.
# Assay: UKN2_HCS_IMR90_neural_migration: University of Konstanz (UKN) Leist Lab Neural Crest Cell Migration Assay in human induced IMR90 Pluripotent Stem Cells (UKN2) (AID 2284204)
# Conditions: actives raise or lower the signal
# Experimental: UKN2_HCS_IMR90 is a cell-based, multiplexed-readout assay screening for neural crest cell migration and cell viability that uses IMR90 (neural crest cells differentiated from iPSC), a human embryo cell line, with measurements taken at […] after chemical dosing in a microplate: 96-well plate. UKN2, also known as cMINC, is an assay that uses IMR90 cells (neural crest cells differentiated from iPSC) as a model of neural crest cell migration. 24 hr after cell seeding, cell migration was initiated and proceeded for 24 hr. Then, chemical was applied, and after 24 hr of exposure migration and viability were assessed using high-content imaging of cells stained with calcein-AM and Hoechst H-33342.UKN2_HCS_IMR90_neural_migration is an assay component measured from the UKN2_HCS_IMR90 assay. It is designed to make measurements of neural crest cell migration, a form of morphology reporter, as detected with Fluorescence intensity signals by HCS Fluorescent Imaging.The assay endpoint UKN2_HCS_IMR90_neural_migration was analyzed with bidirectional fitting relative to DMSO as the negative control and baseline of activity. Using a type of morphology reporter, gain or loss-of-signal activity can be used to understand developmental effects. To generalize the intended target to other relatable targets, this assay endpoint is annotated to the neurodevelopment intended target family, where the subfamily is neural crest cell migration.
# The wells are coated with PLO/laminin/fibronectin. Then, silicone stoppers are placed into the wells of a 96-well plate. Cells are seeded around the stoppers and allowed to attach for 24 hours. Day 0: The silicone stoppers are removed and the medium is replaced with pre-warmed, fresh N2-S medium containing the cytokines EGF and FGF. Cells are allowed to migrate into the cell free area. Day 1: 25 ul of the 5x concentrated toxicants are added to the wells. The cells plus toxicants are incubated for 24 h. Day 2: Cells are stained with calcein-AM and Hoechst (H-33342) for 30 min before imaging with a high content imaging microscope. Quantification of migration and viability is done by high content imaging analysis.
Compound,outcome,AC50
C=C(C)CN(CC)c1c([N+](=O)[O-])cc(C(F)(F)F)cc1[N+](=O)[O-],inactive,–
CS(=O)(=O)c1ccc(C(=O)C2C(=O)CCCC2=O)c([N+](=O)[O-])c1,inactive,–
CO/N=C(/C1=NOCCO1)c1ccccc1Oc1ncnc(Oc2ccccc2Cl)c1F,inactive,–
O=C(Nc1ccccc1-c1ccc(Cl)cc1)c1cccnc1Cl,inactive,–
CCSC(=O)N1CCCCCC1,inactive,–
CC(C)(C)C(=O)C(Oc1ccc(Cl)cc1)n1cncn1 (stereo unspecified),inactive,–
COP(=S)(OC)SCn1nnc2ccccc2c1=O,–,19.6 µM (active)
CS(=O)(=O)c1cc(C(F)(F)F)ccc1C(=O)c1cnoc1C1CC1,inactive,–
CCOP(=O)(OCC)Oc1nc(Cl)c(Cl)cc1Cl,inactive,–
COC(=O)N(C(=O)N1CO[C@@]2(C(=O)OC)Cc3cc(Cl)ccc3C2=N1)c1ccc(OC(F)(F)F)cc1,inactive,–
Cc1c(COC(=O)[C@@H]2[C@H](/C=C(\Cl)C(F)(F)F)C2(C)C)cccc1-c1ccccc1,inactive,–
